Results as given in PubChem BioAssay.
Calls of active or inactive are those of the source.

Tests used:
[1] = tested on: Wnt5a (protein binding on small-molecule microarray); experiment: Wnt5a binders on small-molecule microarray, primary screen, biophysical, 635/667 nm fluorescence (AID 1142); details: 635 nm fluorescence, higher = more signal;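 also: fluorescence read at 667 nm with signal to noise per printed feature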
[2] = cell viability in Huh7 cells, primary screen, cytotoxicity control for HCV replication inhibitor project, CellTiter-Glo luminescence, basal, 48 h (AID 1143); details: Huh7 HCV replicon, higher = more signal, called active from +8 up or from −8 down;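 also: Huh7 hepatoma cells carrying a hepatitis C replication reporter with no stimulus; test concentration not given here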
[3] = CREB reporter modulators without forskolin, primary screen, cell-based, PC12, CRE-LacZ reporter, unstimulated (AID 1145); details: no forskolin, luminescence, 4.5 h, higher = more signal, called active from +8 up or from −8 down
[4] = CREB reporter modulators under forskolin, primary screen, cell-based, PC12, CRE-LacZ reporter, forskolin-stimulated (AID 1146); details: luminescence, 4.5 h, higher = more signal, called active from +8 up or from −8 down;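 also: PC12 cells with 6xCRE LacZ reporter stimulated by forskolin 10 µM; beta-galactosidase reporter signal reflecting CREB driven transcription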
[5] = molecular target: Streptavidin (Streptomyces avidinii) (UniProt P22629); experiment: streptavidin binders on small-molecule microarray, primary screen, artefact control for SMM compound annotation, biophysical, 635/667 nm fluorescence (AID 1147); details: streptavidin binding, higher = more signal;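 also: signal reflects streptavidin binding to arrayed compounds as a control protein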
Streptavidin (Streptomyces avidinii), sequence (P22629 whole entry, looked up): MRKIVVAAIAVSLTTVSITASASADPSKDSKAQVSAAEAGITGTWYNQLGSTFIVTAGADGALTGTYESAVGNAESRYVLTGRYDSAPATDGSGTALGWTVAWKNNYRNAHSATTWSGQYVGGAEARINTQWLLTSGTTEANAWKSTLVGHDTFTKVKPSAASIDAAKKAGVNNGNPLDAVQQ

[6] = small-molecule binders of probe aInhba, primary screen, biochemical, small-molecule microarray, 635/667 nm fluorescence (AID 1148); details: higher = more signal;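 also: score merges 667nm spot fluorescence with signal-to-noise for antibody binding to printed compounds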
Torsin-1A (Homo sapiens) [7] = molecular target: Torsin-1A (Homo sapiens) (UniProt O14656); experiment: torsin A binders from cell lysate, primary screen, small-molecule microarray, wild-type, 635/667 nm (AID 1149); details: COS7 hTOR1A-WT lysate, 635 nm fluorescence, higher = more signal
Torsin-1A (Homo sapiens), sequence (O14656 whole entry, looked up): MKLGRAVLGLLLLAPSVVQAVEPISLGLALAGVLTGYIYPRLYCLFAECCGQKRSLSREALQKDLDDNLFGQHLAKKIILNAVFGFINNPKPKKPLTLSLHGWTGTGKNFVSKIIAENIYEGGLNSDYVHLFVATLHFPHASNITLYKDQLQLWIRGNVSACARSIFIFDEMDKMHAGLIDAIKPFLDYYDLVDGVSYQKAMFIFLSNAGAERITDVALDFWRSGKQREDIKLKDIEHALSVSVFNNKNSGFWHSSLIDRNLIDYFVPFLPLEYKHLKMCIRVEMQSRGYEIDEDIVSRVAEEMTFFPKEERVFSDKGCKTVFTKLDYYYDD

Torsin-1A (Homo sapiens) [8] = molecular target: Torsin-1A (Homo sapiens) (UniProt O14656); experiment: small-molecule binders of mutant TOR1A in lysate, primary screen, cell lysate, small-molecule microarray, COS7 lysate, 635/667 nm fluorescence (AID 1150); details: COS7 hTOR1A mutant lysate, 635 nm fluorescence, higher = more signal;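 also: score pools 667 nm emission and signal to noise measuring lysate protein binding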
[9] = tested on: Sonic hedgehog protein (Shh); experiment: small-molecule binders of Shh protein, primary screen, biochemical, small-molecule microarray, 635/667 nm fluorescence (AID 1151); details: small-molecule microarray binding, 635 nm fluorescence; higher = more signal;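 also: Shh protein binding to compounds spotted on small-molecule microarray slides; score combines spot fluorescence intensity with signal-to-noise across triplicate slides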
[10] = E. coli DRC41 culture turbidity changes, primary screen, E. coli filamentation inducer project, strain DRC41, OD650, 48 h (AID 1152);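 also: E. coli MC1000 strain DRC41 lacking acrAB efflux pump and sulA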; details: E. coli DRC41 (acrAB sulA), higher = more signal, called active from +8 up or from −8 down
[11] = small-molecule binders of probe aLefty1, primary screen, biochemical, small-molecule microarray, 635/667 nm fluorescence (AID 1153); details: higher = more signal;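 also: score merges spot fluorescence with signal-to-noise ratio from the scanned slide images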
[12] = PSAC antagonists in infected red cells, primary screen, cell-based, P. falciparum Indochina, OD700, 1 h (AID 1154); details: P. falciparum Indochina infected RBC osmotic lysis, higher = more signal, called active from +8 up or from −8 down
[13] = PSAC antagonists in infected red cells, primary screen, cell-based, P. falciparum Indochina, OD700, 2 h (AID 1155);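 also: lysis reports solute entry through the parasite surface anion channel PSAC; channel blockers reduce lysis of infected cells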; details: P. falciparum Indochina infected erythrocytes, osmotic lysis OD700; higher = more signal, called active from +8 up or from −8 down
[14] = osmotic lysis modulators in infected erythrocytes, primary screen, PSAC antagonist project, cell-based, P. falciparum Indochina, OD700, 3 h (AID 1156); details: higher = more signal, called active from +8 up or from −8 down
[15] = PSAC antagonists in infected red cells, primary screen, cell-based, P. falciparum Indochina, OD700, 18 h (AID 1157); details: P. falciparum Indochina infected erythrocytes, osmotic lysis OD700, 18 h; higher = more signal, called active from +8 up or from −8 down
[16] = modulators of S6 phosphorylation in cells, primary screen, cell-based, A549, cytoblot, luminescence, serum-stimulated (AID 1158); details: A549 phospho-S6 cytoblot, 5 h, higher = more signal;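 also: serum-stimulated A549 lung adenocarcinoma cells; signal is phosphorylated S6 detected by cytoblot immunostaining with HRP secondary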
[17] = molecular target: NADPH oxidase 2 (Homo sapiens) (UniProt P04839); experiment: NOX2-dependent H2O2 signal modulators, primary screen, NOX inhibitor project, cell-based, HEK293-NOX2, PMA-stimulated, Amplex Red fluorescence (AID 1159); details: 45 min, higher = more signal, called active from +8 up or from −8 down; also: test concentration not given here
NADPH oxidase 2 (Homo sapiens), sequence (P04839 whole entry, looked up): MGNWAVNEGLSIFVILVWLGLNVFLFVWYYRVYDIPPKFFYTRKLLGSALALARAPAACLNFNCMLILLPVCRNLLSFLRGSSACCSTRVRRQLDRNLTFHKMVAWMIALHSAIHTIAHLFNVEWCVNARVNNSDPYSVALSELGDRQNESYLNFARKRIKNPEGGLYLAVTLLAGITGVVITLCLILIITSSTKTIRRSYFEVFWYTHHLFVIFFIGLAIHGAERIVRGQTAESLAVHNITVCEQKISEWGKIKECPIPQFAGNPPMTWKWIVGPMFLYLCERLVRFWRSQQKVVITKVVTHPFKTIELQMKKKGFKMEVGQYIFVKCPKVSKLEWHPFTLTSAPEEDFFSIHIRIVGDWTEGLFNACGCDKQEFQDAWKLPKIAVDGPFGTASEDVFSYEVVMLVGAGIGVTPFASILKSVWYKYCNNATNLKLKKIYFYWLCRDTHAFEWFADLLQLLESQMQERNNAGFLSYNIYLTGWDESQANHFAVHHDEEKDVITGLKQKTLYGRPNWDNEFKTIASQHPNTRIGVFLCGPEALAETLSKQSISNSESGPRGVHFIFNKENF

[18] = molecular target: NADPH oxidase 4 (Homo sapiens) (UniProt Q9NPH5); experiment: NOX4-dependent H2O2 signal modulators, primary screen, NOX inhibitor project, cell-based, HEK293-NOX4, tetracycline-induced, Amplex Red fluorescence (AID 1160); details: 45 min, higher = more signal, called active from +8 up or from −8 down
NADPH oxidase 4 (Homo sapiens), sequence (Q9NPH5 whole entry, looked up): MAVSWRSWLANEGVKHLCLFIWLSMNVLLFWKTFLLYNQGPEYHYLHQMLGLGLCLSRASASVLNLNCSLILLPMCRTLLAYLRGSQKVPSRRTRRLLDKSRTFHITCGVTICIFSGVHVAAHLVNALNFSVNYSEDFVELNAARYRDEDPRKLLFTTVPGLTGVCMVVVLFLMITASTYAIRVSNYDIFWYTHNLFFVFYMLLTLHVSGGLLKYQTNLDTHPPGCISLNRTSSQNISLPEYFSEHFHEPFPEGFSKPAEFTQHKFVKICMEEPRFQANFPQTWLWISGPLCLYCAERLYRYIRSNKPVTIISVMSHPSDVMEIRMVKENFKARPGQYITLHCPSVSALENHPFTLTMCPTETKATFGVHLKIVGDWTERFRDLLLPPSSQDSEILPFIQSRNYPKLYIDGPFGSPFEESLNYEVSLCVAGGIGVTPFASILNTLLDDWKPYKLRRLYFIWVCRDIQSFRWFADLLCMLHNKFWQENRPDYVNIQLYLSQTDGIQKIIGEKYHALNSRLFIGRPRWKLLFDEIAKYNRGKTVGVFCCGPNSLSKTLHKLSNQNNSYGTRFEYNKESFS

[19] = molecular target: NADPH oxidase 5 (Homo sapiens) (UniProt Q96PH1); experiment: NOX5-dependent H2O2 signal modulators, primary screen, NOX inhibitor project, cell-based, HEK293-NOX5, Amplex Red fluorescence (AID 1161); details: HEK293-NOX5, ionomycin, 45 min, higher = more signal
NADPH oxidase 5 (Homo sapiens), sequence (Q96PH1 whole entry, looked up): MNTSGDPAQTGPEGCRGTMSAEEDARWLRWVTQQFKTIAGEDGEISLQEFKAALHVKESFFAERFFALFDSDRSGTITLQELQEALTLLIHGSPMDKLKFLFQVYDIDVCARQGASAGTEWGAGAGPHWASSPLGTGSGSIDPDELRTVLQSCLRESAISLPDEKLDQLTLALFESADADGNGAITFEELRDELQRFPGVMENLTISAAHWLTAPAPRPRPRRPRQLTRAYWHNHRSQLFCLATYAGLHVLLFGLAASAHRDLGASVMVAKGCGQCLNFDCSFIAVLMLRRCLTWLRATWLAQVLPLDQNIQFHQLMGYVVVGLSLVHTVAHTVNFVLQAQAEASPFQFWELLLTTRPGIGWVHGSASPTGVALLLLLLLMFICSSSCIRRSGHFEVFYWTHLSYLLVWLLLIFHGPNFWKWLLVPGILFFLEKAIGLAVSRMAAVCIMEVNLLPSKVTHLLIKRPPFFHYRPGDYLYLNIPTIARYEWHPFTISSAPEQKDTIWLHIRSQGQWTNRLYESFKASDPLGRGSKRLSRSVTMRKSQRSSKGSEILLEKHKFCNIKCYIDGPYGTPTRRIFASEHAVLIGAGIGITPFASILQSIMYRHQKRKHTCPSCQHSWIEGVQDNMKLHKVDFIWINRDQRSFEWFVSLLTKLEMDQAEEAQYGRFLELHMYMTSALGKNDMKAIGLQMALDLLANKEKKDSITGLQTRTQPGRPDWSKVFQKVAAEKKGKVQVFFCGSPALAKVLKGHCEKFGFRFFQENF

| SMILES | composite z-score [1] | z-score [2] | z-score [3] | z-score [4] | composite z-score [5] | composite z-score [6] | composite z-score (Torsin-1A (Homo sapiens) [7]) | composite z-score (Torsin-1A (Homo sapiens) [8]) | composite z-score [9] | z-score [10] | composite z-score [11] | z-score [12] | z-score [13] | z-score [14] | z-score [15] | z-score [16] | z-score [17] | z-score [18] | z-score [19] |
| --- | --- | --- | --- | --- | --- | --- | --- | --- | --- | --- | --- | --- | --- | --- | --- | --- | --- | --- | --- |
| COCC(=C=CC[C@H](O)c1ccc(OCCO)cc1)C[C@H](O)c1ccccn1 | -0.0253 | -0.23 (inactive) | 3.18 (inactive) | -1.44 (inactive) | -0.65 | -0.018 | -0.353 | 0.904 | 1.05 | 1.36 (inactive) | -0.194 | 8.89 (active) | 0.989 (inactive) | 0.938 (inactive) | 0.48 (inactive) | -0.324 | 2.36 (inactive) | 1.71 (inactive) | 1.32 |
| C=CCC(OC(C)=O)[C@@H]1[C@@H](N(Cc2cc3ccccc3o2)C(=O)Cc2ccc(F)cc2)c2cc(OCCCO)ccc2N1C(=O)c1ccc(-c2ccccc2)cc1 (stereo partly specified) | -0.125 | 0.15 (inactive) | 0.787 (inactive) | -0.775 (inactive) | -0.117 | -0.0313 | -0.583 | -0.159 | 0.0351 | 1.66 (inactive) | 0.0091 | -0.171 (inactive) | 0.229 (inactive) | -0.454 (inactive) | 0.0413 (inactive) | 0.437 | 0.578 (inactive) | 0.684 (inactive) | 0.314 |
| COc1cccc([C@@H]2[C@@H](C)CC[C@H]3C(=O)N(C)[C@@H](C(C)C)C(=O)N23)c1 | 0.0537 | -0.205 (inactive) | 2.9 (inactive) | -0.762 (inactive) | 0.398 | -0.0523 | 0.798 | 0.101 | 0.39 | 1.1 (inactive) | -0.193 | -0.147 (inactive) | 0.651 (inactive) | -0.355 (inactive) | -0.0201 (inactive) | 0.423 | 0.226 (inactive) | 0.0929 (inactive) | 0.265 |
| C=CCc1cccc([C@H]2N[C@H](C(=O)O)CC[C@@H]2C)c1 | 0.023 | 0.0815 (inactive) | 1.46 (inactive) | -0.675 (inactive) | -0.0599 | -0.101 | 0.352 | 0.122 | 1.54 | 0.574 (inactive) | -0.237 | 0.734 (inactive) | 1.15 (inactive) | 0.794 (inactive) | 0.443 (inactive) | -0.167 | 0.183 (inactive) | 0.773 (inactive) | 0.0482 |
| C[N+](C)(C)CCCCNC(=O)[C@@H]1C[C@@H]2C(=O)N3CCC[C@H]3C(=O)N2[C@@H]1c1cccc(OCCO)c1 | 0.256 | -3.3 (inactive) | -0.671 (inactive) | -1.62 (inactive) | -0.315 | -0.128 | 0.725 | 1.03 | 1.84 | 1.25 (inactive) | 0.14 | 2.9 (inactive) | -0.732 (inactive) | -2.56 (inactive) | -2.13 (inactive) | 0.326 | -1.42 (inactive) | -0.183 (inactive) | -0.87 |
| C[C@H]1NC(=O)[C@@H](C)NC(=O)[C@@]23C(=O)N[C@@H](Cc4ccccc4)C2[C@H](C)[C@@]2(C)O[C@H]2C3/C=C/C/C=C\CNC1=O (stereo partly specified) | 0.0845 | -0.333 (inactive) | 3.4 (inactive) | -1.32 (inactive) | -0.594 | -0.128 | 0.153 | -0.354 | 0.651 | 2.35 (inactive) | -0.245 | 1.27 (inactive) | 0.279 (inactive) | 0.234 (inactive) | 0.157 (inactive) | 0.52 | 0.248 (inactive) | -0.848 (inactive) | 0.442 |
| O=C(NCC(O)CO)[C@]1(Cc2ccccc2)N=C(c2ccc(OCCCO)cc2)O[C@@H]1c1ccccc1 (stereo partly specified) | 0.454 | -3.91 (inactive) | 0.171 (inactive) | -1.08 (inactive) | 1.38 | 0.633 | 0.379 | 1.81 | -0.617 | 0.738 (inactive) | 1.39 | 25.1 (active) | 12 (active) | 0.267 (inactive) | 0.35 (inactive) | 0.807 | 0.489 (inactive) | 1.68 (inactive) | 1.7 |
| C=CC[C@]1(C(N)=O)N=C(c2ccc(OCCCO)cc2)O[C@H]1c1ccccc1CN=[N+]=[N-] | 0.151 | -4.28 (inactive) | 1.54 (inactive) | -1.31 (inactive) | 1.42 | -0.0093 | 1.69 | 0.96 | -0.373 | 2.19 (inactive) | -0.007 | 23.9 (active) | 6.58 (inactive) | -0.294 (inactive) | 0.837 (inactive) | 1.73 | -2.02 (inactive) | -0.202 (inactive) | 0.568 |
| O=C1O[C@@H](c2ccccc2)[C@@H](c2ccccc2)N2[C@@H](c3ccc(O)cc3)[C@]3(C(=O)Nc4ccccc43)[C@@H](C(=O)N3CCN(c4ncccn4)CC3)[C@H]12 | -0.0063 | -5 (inactive) | -0.815 (inactive) | -0.245 (inactive) | -0.6 | -0.178 | 0.828 | 0.232 | -0.0193 | 3.11 (inactive) | -0.263 | 2.76 (inactive) | -0.363 (inactive) | 0.541 (inactive) | -1.54 (inactive) | 2.51 | 0.142 (inactive) | -0.0244 (inactive) | 1.51 |
